# Test results reported in PubChem BioAssay AID493203 (National Center for Advancing Translational Sciences (NCATS), 2011).
# Records with an inconclusive call do not appear. Where a call stands in place of a potency, no number is given. Activity calls are given as the source filed them. Calls follow the shape of the dose curve; as a rule, active = well fitted activation curve with a large enough effect; inconclusive = small, poorly fitted or top-dose-only effect; inactive = flat fitted curve, though single readings scatter.
# Assay: qHTS Assay for NPC1 Promoter Activators: Initial hit validation from the primary screen
# Settings: Huh7 NPC1 promoter-luciferase reporter, luminescence, 24 h; series mostly up to 46.1 µM
# How it was run: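 Huh7 cells stably carrying NPC1 promoter-luciferase, 1500 cells per well in OP-MEM I with 10% FBS; compounds added after 2 hours and incubated 24 hours at 37C. Luminescence read 10 minutes after Amplite luciferase reagent.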
# Potency is read from the fitted curve at half-maximal effect.
row,SMILES,Potency
1,NCCOc1ccccc1-c1ccccc1,inactive
2,COc1ccc2oc(=O)c(C(=O)NC(C)c3ccccc3)cc2c1 (centres undefined),inactive
3,Fc1ccc(-c2nc3nc4ccccc4nc3n2Cc2ccco2)cc1,inactive
4,O=C(COC(=O)c1ccc(-c2nnc(-c3ccccc3)o2)cc1)c1ccccc1,396 nM (active)
5,CCc1cc(C(=O)Nc2ccccc2)cs1,2230 nM (active)
6,COc1cccc(NC(=O)CN2C(=O)CSc3ccc(S(=O)(=O)N4CCC(C)CC4)cc32)c1,inactive
7,CCN(C(=O)COC(=O)c1ccc(C=O)cc1)c1c(N)n(Cc2ccccc2)c(=O)[nH]c1=O,inactive
8,Cc1csc(NC(=O)CSc2nnc(-c3ccncc3)o2)n1,15800 nM (active)
9,Cc1ccccc1NC(=O)CSc1ccc(-c2cccnc2)nn1,inactive
10,CCOC(=O)CSc1nc2cc3c(cc2cc1C#N)OCO3,888 nM (active)
11,CCCOP(=O)(c1ccc(N(C)C)cc1)C(O)c1cccnc1 (centres undefined),inactive
12,COCCNC(=O)CN1C(=O)NC(c2ccccc2)(c2ccccc2)C1=O,inactive
13,CC(C)C1(CCNC(=O)c2cccs2)CCOC(C)(C)C1 (centres undefined),inactive
14,Cc1ccc(N(O)C(=O)NCCCCNC(=O)N(O)c2ccc(C)cc2)cc1,25000 nM (active)
15,Cc1ccc(NC(=O)c2ncc(Cl)c(Cl)c2Cl)cc1C,inactive
16,CCCOC(=O)Cn1cnc2scc(-c3ccc(OC)cc3)c2c1=O,inactive
17,Cc1noc(/C=C/N(C)C)c1S(=O)(=O)N1CCCC(C(=O)N2CCCCC2)C1 (centres undefined),inactive

row,SMILES,Potency
1,COc1ccc(S(=O)(=O)NC(C(=O)NCCc2ccccn2)C(C)C)cc1 (centres undefined),inactive
2,O=C(CCCN1C(=O)C(c2ccccc2)Oc2cccnc21)Nc1ccccc1Cl (centres undefined),inactive
3,COc1cccc(C2Nc3ccccc3NC3=C2C(=O)CC(C)(C)C3)c1 (centres undefined),inactive
4,CC1CCCN(S(=O)(=O)c2ccc(C(=O)Nc3nnc(-c4ccncc4)o3)cc2)C1 (centres undefined),inactive
5,CCCNC(=O)C1CCN(S(=O)(=O)c2ccc3[nH]c(=O)ccc3c2)CC1,inactive
6,C=CCc1ccc(OCCOCCNCCOC)c(OC)c1,inactive
7,O=C(NC1CCCC1)C(c1ccc(F)cc1)N(C(=O)c1csnn1)c1ccccc1 (centres undefined),inactive
8,CCCN(CCC)CCCNC(=O)c1cc2cc3ccc(Cl)cc3nc2o1,inactive
9,O=C(CCc1cccc(Cl)c1)NC1CCCN(Cc2ccccc2F)C1 (centres undefined),inactive
10,Cc1cccc(C)c1NC(=O)Nc1cccs1,inactive
11,COC(=O)c1ccc(NC(=O)c2ccc3nc(C)sc3c2)cc1,888 nM (active)
12,CC(C)(C)NC(=S)NNC(=O)c1ccc2ncccc2c1,3530 nM (active)
13,O=C(CCNC(=O)c1ccc(Br)o1)NCc1ccc(Cl)cc1,inactive
14,Nc1ccccc1C(=O)N/N=C1/C2CN3CCN(C2)CC1(Cc1ccccc1)C3,inactive
15,Cn1c(SCc2ccccc2)nnc1-c1cnccn1,15800 nM (active)
16,COc1ccc(-c2cc(C(=O)Nc3ccccc3F)on2)cc1,31500 nM (active)
17,COC(=O)CSc1nc2cc3c(cc2cc1C#N)OCO3,315 nM (active)
